Experimental findings from ChEMBL document CHEMBL1961873, “Compounds: GSK PKIS; Assays: Nanosyn kinase panel” (2012) are described below.

SMILES strings stand for the structures.

The target of assay [1] is Protein kinase C gamma type (Homo sapiens) (UniProt P05129). To be noted: at 1 µM.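 Further: each value is an averaged percent inhibition of the enzyme.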
In assay [2] the target is T1, Protein kinase C iota type (Homo sapiens) (UniProt P41743).
T1 sequence (whole entry): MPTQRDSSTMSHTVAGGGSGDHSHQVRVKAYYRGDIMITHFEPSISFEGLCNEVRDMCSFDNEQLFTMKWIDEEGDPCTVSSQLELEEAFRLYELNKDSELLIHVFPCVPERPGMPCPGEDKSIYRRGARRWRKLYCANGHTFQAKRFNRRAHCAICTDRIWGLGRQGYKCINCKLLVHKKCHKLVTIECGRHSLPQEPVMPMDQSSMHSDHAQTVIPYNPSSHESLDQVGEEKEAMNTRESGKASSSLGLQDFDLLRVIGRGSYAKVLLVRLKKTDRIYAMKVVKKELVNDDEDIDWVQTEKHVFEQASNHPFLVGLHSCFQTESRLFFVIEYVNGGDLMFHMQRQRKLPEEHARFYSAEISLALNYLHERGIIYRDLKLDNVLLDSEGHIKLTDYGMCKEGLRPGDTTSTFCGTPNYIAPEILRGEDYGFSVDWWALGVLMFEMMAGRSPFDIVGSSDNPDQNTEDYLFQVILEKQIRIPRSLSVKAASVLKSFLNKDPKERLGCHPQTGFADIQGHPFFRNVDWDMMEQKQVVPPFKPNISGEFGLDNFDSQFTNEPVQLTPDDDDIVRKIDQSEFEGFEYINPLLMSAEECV
As to conditions: at 0.1 µM.

Assay [3] concerns the target T1, Protein kinase C iota type (Homo sapiens). As to conditions: at 1 µM.
Assay [4] addresses Protein kinase C theta type (Homo sapiens) (UniProt Q04759). As to conditions: at 0.1 µM.
The target is the same in assay [5]. To be noted: at 1 µM.
Assay [6] concerns the target Protein kinase C beta type (Homo sapiens) (UniProt P05771). As to conditions: at 0.1 µM.
For assay [7] the target is unchanged. To be noted: at 1 µM.
The target of assay [8] is T2, Serine/threonine-protein kinase D1 (Homo sapiens) (UniProt Q15139).
T2 sequence (whole entry): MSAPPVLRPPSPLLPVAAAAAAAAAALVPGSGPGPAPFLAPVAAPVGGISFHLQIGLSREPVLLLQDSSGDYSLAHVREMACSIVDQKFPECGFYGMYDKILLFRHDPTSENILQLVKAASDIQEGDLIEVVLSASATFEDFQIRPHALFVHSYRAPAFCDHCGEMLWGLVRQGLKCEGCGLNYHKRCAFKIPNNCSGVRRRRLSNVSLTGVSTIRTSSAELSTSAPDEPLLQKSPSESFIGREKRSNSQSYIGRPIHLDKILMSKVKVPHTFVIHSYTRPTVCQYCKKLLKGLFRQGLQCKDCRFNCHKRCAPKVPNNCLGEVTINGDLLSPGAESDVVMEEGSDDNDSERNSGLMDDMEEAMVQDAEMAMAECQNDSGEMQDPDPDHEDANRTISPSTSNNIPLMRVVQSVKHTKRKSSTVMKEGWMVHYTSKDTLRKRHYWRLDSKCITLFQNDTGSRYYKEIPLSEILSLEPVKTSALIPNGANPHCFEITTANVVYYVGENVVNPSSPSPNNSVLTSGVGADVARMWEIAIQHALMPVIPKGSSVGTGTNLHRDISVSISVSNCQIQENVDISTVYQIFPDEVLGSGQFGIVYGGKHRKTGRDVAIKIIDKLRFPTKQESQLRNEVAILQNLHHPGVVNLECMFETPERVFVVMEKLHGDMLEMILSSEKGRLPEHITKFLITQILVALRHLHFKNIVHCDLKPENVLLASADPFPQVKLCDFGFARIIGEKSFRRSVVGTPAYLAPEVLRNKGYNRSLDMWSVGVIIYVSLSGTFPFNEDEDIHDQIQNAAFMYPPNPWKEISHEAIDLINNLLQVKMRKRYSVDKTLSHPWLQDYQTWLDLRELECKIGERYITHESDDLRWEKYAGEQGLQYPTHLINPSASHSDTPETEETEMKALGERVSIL
To be noted: at 0.1 µM.

The target in assay [9] is T2, Serine/threonine-protein kinase D1 (Homo sapiens). As to conditions: at 1 µM.
Assay [10] has as its target T3, Serine/threonine-protein kinase D2 (Homo sapiens) (UniProt Q9BZL6).
T3 sequence (whole entry): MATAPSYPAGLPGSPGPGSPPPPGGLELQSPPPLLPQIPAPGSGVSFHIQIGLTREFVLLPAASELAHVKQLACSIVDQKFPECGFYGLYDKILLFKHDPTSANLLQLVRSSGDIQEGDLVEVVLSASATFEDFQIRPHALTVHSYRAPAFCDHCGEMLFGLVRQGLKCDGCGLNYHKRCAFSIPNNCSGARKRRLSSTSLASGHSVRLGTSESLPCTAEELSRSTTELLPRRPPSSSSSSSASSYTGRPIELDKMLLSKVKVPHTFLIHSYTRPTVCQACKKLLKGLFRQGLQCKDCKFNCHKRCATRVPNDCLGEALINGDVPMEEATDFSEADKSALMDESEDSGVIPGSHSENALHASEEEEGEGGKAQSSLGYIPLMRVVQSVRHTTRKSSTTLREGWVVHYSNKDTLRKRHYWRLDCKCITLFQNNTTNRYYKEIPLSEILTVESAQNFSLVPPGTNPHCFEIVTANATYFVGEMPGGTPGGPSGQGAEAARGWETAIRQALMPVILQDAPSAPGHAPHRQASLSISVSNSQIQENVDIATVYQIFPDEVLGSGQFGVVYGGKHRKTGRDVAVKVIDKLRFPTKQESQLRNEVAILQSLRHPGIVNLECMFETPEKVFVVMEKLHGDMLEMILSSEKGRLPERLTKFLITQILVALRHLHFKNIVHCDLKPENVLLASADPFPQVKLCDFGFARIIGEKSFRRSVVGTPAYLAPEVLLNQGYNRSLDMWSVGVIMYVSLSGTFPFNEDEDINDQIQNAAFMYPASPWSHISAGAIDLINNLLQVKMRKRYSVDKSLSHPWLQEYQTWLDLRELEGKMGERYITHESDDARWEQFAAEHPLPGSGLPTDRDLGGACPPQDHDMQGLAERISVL
As to conditions: at 0.1 µM.

Assay [11] has as its target T3, Serine/threonine-protein kinase D2 (Homo sapiens). To be noted: at 1 µM.
Assay [12] addresses T4, Serine/threonine-protein kinase D3 (Homo sapiens) (UniProt O94806).
T4 sequence (whole entry): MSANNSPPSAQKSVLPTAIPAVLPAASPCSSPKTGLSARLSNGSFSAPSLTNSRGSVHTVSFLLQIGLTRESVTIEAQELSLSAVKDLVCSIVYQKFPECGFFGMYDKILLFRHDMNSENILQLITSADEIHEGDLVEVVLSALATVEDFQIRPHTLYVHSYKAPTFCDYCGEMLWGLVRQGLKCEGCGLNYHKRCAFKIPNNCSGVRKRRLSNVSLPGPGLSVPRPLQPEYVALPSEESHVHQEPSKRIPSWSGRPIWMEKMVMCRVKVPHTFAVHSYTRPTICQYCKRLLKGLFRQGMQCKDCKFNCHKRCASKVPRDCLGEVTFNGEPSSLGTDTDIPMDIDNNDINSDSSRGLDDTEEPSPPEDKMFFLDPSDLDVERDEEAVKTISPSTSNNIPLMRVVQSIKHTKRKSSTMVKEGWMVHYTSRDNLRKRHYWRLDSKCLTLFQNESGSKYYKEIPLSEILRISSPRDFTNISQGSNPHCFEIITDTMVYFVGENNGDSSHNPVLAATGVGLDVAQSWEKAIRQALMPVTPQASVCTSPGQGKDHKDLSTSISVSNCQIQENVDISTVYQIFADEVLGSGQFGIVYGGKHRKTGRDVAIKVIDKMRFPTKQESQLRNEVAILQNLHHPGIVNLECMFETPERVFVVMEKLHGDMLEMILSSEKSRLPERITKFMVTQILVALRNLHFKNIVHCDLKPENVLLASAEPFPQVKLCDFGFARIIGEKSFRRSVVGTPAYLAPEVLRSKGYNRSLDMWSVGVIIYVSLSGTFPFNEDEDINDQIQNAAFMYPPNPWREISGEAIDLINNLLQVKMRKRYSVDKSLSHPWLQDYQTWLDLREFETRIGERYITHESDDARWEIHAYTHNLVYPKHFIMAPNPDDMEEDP
To be noted: at 0.1 µM.

Assay [13] addresses T4, Serine/threonine-protein kinase D3 (Homo sapiens). As to conditions: at 1 µM.
Assay [14] concerns the target T5, cGMP-dependent protein kinase 1 (Homo sapiens) (UniProt Q13976).
T5 sequence (whole entry): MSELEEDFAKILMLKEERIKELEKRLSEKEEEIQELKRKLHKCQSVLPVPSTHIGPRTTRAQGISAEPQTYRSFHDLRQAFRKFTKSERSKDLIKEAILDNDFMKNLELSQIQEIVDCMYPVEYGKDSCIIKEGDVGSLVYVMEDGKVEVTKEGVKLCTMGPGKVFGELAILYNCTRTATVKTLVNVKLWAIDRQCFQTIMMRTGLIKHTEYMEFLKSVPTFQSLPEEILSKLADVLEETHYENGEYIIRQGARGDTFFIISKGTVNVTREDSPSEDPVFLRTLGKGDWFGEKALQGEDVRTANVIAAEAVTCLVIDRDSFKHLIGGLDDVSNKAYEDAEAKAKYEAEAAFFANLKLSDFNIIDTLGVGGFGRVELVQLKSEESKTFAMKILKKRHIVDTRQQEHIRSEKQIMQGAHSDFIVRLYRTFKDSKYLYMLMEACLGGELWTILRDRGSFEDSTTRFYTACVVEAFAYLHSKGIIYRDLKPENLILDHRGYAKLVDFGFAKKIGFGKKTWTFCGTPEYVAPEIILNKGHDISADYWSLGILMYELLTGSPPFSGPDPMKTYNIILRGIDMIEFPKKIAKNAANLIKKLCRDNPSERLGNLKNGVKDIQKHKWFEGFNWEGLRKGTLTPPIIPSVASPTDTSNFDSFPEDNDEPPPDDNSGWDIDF
To be noted: at 0.1 µM.

Assay [15] deals with T5, cGMP-dependent protein kinase 1 (Homo sapiens). As to conditions: at 1 µM.
Assay [16] concerns the target T6, cGMP-dependent protein kinase 2 (Homo sapiens) (UniProt Q13237).
T6 sequence (whole entry): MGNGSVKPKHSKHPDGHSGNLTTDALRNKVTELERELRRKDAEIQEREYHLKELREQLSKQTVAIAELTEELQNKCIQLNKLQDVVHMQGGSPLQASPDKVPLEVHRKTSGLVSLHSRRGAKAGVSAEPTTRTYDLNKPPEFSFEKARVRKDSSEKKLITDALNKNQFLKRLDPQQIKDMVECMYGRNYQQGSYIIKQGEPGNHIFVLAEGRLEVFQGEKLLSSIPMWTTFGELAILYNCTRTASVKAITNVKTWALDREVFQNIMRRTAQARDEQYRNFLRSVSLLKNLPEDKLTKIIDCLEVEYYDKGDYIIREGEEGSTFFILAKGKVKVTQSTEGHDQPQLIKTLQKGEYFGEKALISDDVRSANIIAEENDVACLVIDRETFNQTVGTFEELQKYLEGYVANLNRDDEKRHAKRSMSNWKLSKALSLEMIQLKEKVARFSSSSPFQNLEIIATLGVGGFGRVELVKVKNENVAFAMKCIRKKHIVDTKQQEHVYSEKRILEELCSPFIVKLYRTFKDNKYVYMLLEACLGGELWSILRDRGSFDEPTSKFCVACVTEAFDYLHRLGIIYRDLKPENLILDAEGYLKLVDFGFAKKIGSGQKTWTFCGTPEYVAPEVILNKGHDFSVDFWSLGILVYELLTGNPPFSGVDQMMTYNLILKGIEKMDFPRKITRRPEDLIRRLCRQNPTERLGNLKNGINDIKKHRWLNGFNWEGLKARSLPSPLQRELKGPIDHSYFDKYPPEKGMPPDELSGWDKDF
To be noted: at 0.1 µM.

In assay [17] the target is T6, cGMP-dependent protein kinase 2 (Homo sapiens). As to conditions: at 1 µM.
Assay [18] deals with T7, cAMP-dependent protein kinase catalytic subunit PRKX (Homo sapiens) (UniProt P51817).
T7 sequence (whole entry): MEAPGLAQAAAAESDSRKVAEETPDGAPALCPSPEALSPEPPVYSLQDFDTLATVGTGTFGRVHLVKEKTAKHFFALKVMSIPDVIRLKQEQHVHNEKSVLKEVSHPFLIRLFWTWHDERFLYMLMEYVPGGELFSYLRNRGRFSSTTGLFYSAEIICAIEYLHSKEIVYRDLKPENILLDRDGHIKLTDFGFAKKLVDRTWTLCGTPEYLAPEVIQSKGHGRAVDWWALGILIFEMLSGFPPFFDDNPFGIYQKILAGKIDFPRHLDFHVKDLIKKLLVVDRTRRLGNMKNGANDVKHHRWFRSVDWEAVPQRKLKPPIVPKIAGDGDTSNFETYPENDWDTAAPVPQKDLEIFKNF
To be noted: at 0.1 µM.

The target of assay [19] is T7, cAMP-dependent protein kinase catalytic subunit PRKX (Homo sapiens). To be noted: at 1 µM.
The target of assay [20] is Rho-associated protein kinase 1 (Homo sapiens) (UniProt Q13464). To be noted: at 0.1 µM.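 Further: values are mean percent inhibition of ROCK1.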
Sequence of Rho-associated protein kinase 1 (Homo sapiens) (Q13464 2-1354 limits assumed): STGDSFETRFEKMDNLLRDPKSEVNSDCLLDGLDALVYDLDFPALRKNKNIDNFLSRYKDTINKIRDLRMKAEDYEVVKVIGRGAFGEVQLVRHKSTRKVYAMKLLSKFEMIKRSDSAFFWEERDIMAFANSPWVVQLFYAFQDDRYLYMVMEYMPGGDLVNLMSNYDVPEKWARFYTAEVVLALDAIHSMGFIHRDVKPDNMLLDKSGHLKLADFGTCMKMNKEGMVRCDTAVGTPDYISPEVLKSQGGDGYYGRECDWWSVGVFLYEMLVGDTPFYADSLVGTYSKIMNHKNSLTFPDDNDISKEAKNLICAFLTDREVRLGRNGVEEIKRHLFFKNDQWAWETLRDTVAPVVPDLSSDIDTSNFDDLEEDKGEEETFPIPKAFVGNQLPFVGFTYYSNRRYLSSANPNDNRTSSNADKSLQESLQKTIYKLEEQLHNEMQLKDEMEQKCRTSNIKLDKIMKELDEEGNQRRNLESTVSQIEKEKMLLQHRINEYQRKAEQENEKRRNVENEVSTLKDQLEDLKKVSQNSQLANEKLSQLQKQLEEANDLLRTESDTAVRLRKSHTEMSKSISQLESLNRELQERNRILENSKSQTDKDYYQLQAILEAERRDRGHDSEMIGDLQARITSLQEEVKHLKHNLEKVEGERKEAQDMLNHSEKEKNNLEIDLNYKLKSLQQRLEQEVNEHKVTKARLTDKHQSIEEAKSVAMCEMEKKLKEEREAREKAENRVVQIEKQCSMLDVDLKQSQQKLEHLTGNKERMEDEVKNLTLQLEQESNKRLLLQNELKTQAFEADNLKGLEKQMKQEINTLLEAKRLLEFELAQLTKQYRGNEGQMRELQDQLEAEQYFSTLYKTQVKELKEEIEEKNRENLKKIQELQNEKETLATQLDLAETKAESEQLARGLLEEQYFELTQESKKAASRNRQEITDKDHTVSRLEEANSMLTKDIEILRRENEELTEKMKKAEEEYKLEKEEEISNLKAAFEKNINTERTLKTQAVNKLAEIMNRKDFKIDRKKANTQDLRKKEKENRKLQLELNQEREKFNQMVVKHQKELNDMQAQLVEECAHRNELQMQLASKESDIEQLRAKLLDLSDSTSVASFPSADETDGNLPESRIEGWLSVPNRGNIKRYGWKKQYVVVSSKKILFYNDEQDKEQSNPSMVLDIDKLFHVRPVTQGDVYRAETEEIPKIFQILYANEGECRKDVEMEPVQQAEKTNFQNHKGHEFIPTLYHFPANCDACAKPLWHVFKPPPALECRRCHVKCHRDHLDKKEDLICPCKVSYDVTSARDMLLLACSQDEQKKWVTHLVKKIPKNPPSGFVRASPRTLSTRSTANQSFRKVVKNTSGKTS

Sequence of Protein kinase C theta type (Homo sapiens) (Q04759 whole entry, looked up): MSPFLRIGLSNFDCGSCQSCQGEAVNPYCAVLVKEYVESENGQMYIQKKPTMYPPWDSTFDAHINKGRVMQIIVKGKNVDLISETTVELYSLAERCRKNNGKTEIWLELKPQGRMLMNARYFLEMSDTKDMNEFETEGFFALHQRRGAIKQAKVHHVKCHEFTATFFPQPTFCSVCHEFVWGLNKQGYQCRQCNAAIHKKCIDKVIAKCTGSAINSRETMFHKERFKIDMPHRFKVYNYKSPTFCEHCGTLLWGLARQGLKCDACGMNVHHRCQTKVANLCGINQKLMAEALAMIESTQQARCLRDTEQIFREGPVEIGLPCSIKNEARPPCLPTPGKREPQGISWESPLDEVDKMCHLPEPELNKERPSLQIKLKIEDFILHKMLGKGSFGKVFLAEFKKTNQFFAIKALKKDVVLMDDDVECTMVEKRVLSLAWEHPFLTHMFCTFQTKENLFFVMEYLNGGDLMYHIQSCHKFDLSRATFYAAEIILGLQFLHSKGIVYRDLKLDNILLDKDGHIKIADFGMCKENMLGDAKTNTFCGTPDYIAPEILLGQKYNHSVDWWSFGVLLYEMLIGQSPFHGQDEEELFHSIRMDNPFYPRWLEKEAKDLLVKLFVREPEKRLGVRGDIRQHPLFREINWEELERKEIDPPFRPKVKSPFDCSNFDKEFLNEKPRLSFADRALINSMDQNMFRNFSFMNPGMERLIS
Sequence of Protein kinase C beta type (Homo sapiens) (P05771 2-671 limits assumed): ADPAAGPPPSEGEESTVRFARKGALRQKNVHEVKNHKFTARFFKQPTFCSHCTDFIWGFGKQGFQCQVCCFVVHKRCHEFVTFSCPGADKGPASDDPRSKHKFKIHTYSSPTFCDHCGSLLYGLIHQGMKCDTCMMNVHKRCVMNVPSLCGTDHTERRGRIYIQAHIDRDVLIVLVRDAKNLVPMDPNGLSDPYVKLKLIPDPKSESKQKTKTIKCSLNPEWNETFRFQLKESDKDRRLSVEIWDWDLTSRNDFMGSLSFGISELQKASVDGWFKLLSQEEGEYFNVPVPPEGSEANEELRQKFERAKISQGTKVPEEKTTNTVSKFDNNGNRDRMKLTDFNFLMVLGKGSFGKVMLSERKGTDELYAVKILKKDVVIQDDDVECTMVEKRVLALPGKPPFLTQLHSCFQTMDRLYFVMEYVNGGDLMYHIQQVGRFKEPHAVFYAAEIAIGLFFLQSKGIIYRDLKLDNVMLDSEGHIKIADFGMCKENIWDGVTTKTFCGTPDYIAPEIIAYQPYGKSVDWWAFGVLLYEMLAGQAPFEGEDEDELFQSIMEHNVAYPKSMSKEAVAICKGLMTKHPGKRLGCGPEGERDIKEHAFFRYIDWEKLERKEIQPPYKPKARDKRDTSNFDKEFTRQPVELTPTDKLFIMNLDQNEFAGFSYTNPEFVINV

Turning to `Cn1c(-c2nonc2N)nc2cnccc21`, the inhibition in [1] worked out at 2.78%; in assay [2], 1.03%; in assay [3] it was 3.76%; in assay [4] it was 1.13%; in assay [5], 3.08%; in [6] it was 1.16%. Besides, the inhibition turned out to be 5.62% in [7]; 3.06% in [8]; 14.8% in assay [9]; 2.42% in assay [10]; 10.4% in [11]; 2.73% in [12]. Besides, the inhibition in assay [13] was determined as 8.54%; in assay [14], 3.02%; in assay [15], 15%; in assay [16] it was 6.01%; in [17], 38.7%; in assay [18] it was 2.45%. Also, the inhibition in assay [19] is 6.56%; in assay [20], 10.8%.

On to `O=C(O[C@H]1CN[C@H](C#Cc2cc3ncnc(Nc4ccc5c(ccn5Cc5cc(F)ccc5F)c4)c3s2)C1)N1CCOCC1`, for which the inhibition was determined as 3.05% in assay [1]; 2.82% in [2]; 3.06% in assay [3]; 1.84% in assay [4]; 0.91% in assay [5]; 1.75% in [6]. Moreover, the inhibition in assay [7] was 0.99%; in assay [8], 3.66%; in [9] it was 6.58%; in assay [10] it was 4.5%; in assay [11], 5.35%; in [12], 5.21%. Moreover, the inhibition in assay [13] is 6.35%; in assay [14] it was 2.6%; in assay [15], 3.55%; in assay [16] it was 2.56%; in assay [17] it was 3.72%; in assay [18], 2.19%. Moreover, the figures for the inhibition in assay [19] and in assay [20] were 2.67% and 0.77%, respectively.
